The term Kd denotes the constant that tells how readily two partners part at equilibrium.

The first experiment concerns the target T1, Kni (Drosophila melanogaster, UniProt P10734 2-102).
T1 sequence: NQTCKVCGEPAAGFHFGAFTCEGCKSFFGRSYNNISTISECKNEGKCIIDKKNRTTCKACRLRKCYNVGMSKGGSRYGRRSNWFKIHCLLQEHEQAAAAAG
The experiment can be described thus: FP; 33 mM phosphate pH 7.0, 90 mM NaCl, 0.01% Tween 20, 0.1 mM DTT, 0.5% agarose; room temperature. To be noted: tags: N-GST (pGEX-6P-1, kept); dsDNA, one strand shown.
Consider CAAAACTAGAGCGCT, for which the binding signal is 3.42 Kd / Kd of best base at the position.
On the same count and under the same terms, as for CAAAACCAGAGCACT, the figure is 2.45 Kd / Kd of best base at the position.
For CAAAAGTAGAGCACT, the binding signal was 1.65 Kd / Kd of best base at the position.
Regarding CAAATCTAGAGCACT, the binding signal was 2.46 Kd / Kd of best base at the position.
Turning to CAGAACTAGAGCACT, the binding signal is 1.99 Kd / Kd of best base at the position.
On the same count and under the same terms, the same measure for GAAAACTAGAGCACT: 1.36 Kd / Kd of best base at the position; for CAAACCTAGAGCACT: 16.3 Kd / Kd of best base at the position.
The same measure, in the same setting: as for CTAAACTAGAGCACT, the figure is 1.45 Kd / Kd of best base at the position.
On to CATAACTAGAGCACT, for which the binding signal was 1.93 Kd / Kd of best base at the position.
Same read-out and setting: the same measure for CAAAACTAGAGCATT: 2.42 Kd / Kd of best base at the position.

In the next experiment the target is T2, Cad (Drosophila melanogaster, UniProt P09085 273-344).
T2 sequence: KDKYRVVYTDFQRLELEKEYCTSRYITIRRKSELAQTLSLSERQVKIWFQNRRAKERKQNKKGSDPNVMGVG
The experiment can be described thus: FP; 20 mM Tris-acetate pH 7.0, 50 "nM" NaCl as printed (probably mM), 0.01% Tween 20, 0.1 mM DTT; conventional titration. To be noted: tags: N-GST (pGEX-6P-1, kept); dsDNA, one strand shown.
For the sequence CAGTTTTTATA, the binding signal was 1.11 Kd / Kd of best base at the position.
On the same count and under the same terms, as for CACTTTTTATC, the figure is 13.5 Kd / Kd of best base at the position; as for CACTTTTAATA, 4.1 Kd / Kd of best base at the position.
Consider CACTTTTTACA, for which the binding signal is 1.6 Kd / Kd of best base at the position.
Still for that read-out and setting: the same measure for CACCTTTTATA: 1.7 Kd / Kd of best base at the position; for CACTTTGTATA: 27.9 Kd / Kd of best base at the position.
Still for that read-out and setting: as for CACATTTTATA, the figure is 2.5 Kd / Kd of best base at the position; as for TACTTTTTATA, 1.3 Kd / Kd of best base at the position.
Same read-out and setting: as for CACTGTTTATA, the figure is 3.1 Kd / Kd of best base at the position.
With CGCTTTTTATA, the binding signal was 3.5 Kd / Kd of best base at the position.
The same measure, in the same setting: as for CTCTTTTTATA, the figure is 4.6 Kd / Kd of best base at the position; as for CACTTTTTTTA, 181 Kd / Kd of best base at the position.
As for CACTTTTTGTA, the binding signal is 29 Kd / Kd of best base at the position.
On the same count and under the same terms, as for CACTTTTTATT, the figure is 5.4 Kd / Kd of best base at the position; as for CACTTTTGATA, 50.5 Kd / Kd of best base at the position; as for CACTTTCTATA, 37.9 Kd / Kd of best base at the position.
In turn, CACTTTTTATA returned a dissociation constant Kd of around 0.05 nM.
Take CACGTTTTATA: the binding signal is 5.5 Kd / Kd of best base at the position.
For the sequence CACTTTTTAAA, the binding signal is 13.6 Kd / Kd of best base at the position.
Turning to CACTTTTCATA, the binding signal is 17.6 Kd / Kd of best base at the position.
The same measure, in the same setting: the same measure for CACTTTTTATG: 2.2 Kd / Kd of best base at the position.
On to CACTTTTTCTA, for which the binding signal was 287 Kd / Kd of best base at the position.
Take CACTTGTTATA: the binding signal is 16.7 Kd / Kd of best base at the position.
Still for that read-out and setting: the same measure for CATTTTTTATA: 6.67 Kd / Kd of best base at the position.
Still for that read-out and setting: the same measure for AACTTTTTATA: 2.9 Kd / Kd of best base at the position.
On the same count and under the same terms, as for CACTTTTTAGA, the figure is 16 Kd / Kd of best base at the position; as for CACTTTATATA, 3 Kd / Kd of best base at the position; as for CACTTATTATA, 2.8 Kd / Kd of best base at the position.
Consider CAATTTTTATA, for which the binding signal is 2 Kd / Kd of best base at the position.
With CACTTCTTATA, the binding signal is 16.8 Kd / Kd of best base at the position.

Values taken from article PMC5913336, “True equilibrium measurement of transcription factor-DNA binding affinities using automated polarization microscopy”.
